The full data set covers some 7,900 targets. This sample favours those with a hit. About 0.6% of all pairs of compound and target were hits. Values without a mark were called inactive.
Columns and labels:
Experiment in all cases: log2 fold change, soluble protein after heating vs DMSO (PISA); higher = thermal stabilisation; K562 cells, 10 uM, 30 min; active = over 0.2 and 3.5 SD of the protein, either way, in both replicates (recomputed)
[1] = compound: CS(=O)(=O)c1ccc(-c2cnc(N)c(C(=O)Nc3ccccc3)n2)cc1
Method in brief: (§1)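 K562 cells at 2×10^6 cells/mL were exposed to 10 μM compound for 30 min, then aliquots were heated for 3 min across 48°C-58°C, pooled, and extracted in PBS containing 0.5% NP-40 at 4°C. The supernatant after 21,000xg for 90 min was taken as soluble protein and measured by TMTpro 16plex LC-MS/MS with channel sums equalised. Thermal stability is reported relative to control samples, with values from duplicates. Fold changes are given on a log2 scale.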

crizotinib = compound: C[C@@H](Oc1cc(-c2cnn(C3CCNCC3)c2)cnc1N)c1c(Cl)ccc(F)c1Cl [crizotinib]
Method in brief: as §1

[2] = compound: C[C@@H]1COCCN1C2=NC(=NC(=C2)C3(CC3)S(=O)(=O)C)C4=C5C=CNC5=CC=C4
Method in brief: as §1

[3] = compound: C[C@H](C1=CC=C(C=C1)C(=O)NC2=C3C=CNC3=NC=C2)N
Method in brief: as §1

gandotinib = compound: Cc1cc(Nc2cc(CN3CCOCC3)c3nc(C)c(Cc4ccc(Cl)cc4F)n3n2)n[nH]1 [gandotinib]
Method in brief: as §1

tozasertib = compound: Cc1cc(Nc2cc(N3CCN(C)CC3)nc(Sc3ccc(NC(=O)C4CC4)cc3)n2)n[nH]1 [tozasertib]
Method in brief: as §1

doramapimod = compound: Cc1ccc(-n2nc(C(C)(C)C)cc2NC(=O)Nc2ccc(OCCN3CCOCC3)c3ccccc23)cc1 [doramapimod]
Method in brief: as §1

ispinesib = compound: Cc1ccc(C(=O)N(CCCN)[C@@H](c2nc3cc(Cl)ccc3c(=O)n2Cc2ccccc2)C(C)C)cc1 [ispinesib]
Method in brief: as §1

duvelisib = compound: C[C@H](Nc1ncnc2nc[nH]c12)c1cc2cccc(Cl)c2c(=O)n1-c1ccccc1 [duvelisib]
Method in brief: as §1

[4] = compound: Cc1cc(SCc2sc(-c3ccc(C(F)(F)F)cc3)nc2C)ccc1OCC(=O)O
Method in brief: as §1

Sequence of UniProt Q9H6N6 (Q9H6N6 whole entry, looked up): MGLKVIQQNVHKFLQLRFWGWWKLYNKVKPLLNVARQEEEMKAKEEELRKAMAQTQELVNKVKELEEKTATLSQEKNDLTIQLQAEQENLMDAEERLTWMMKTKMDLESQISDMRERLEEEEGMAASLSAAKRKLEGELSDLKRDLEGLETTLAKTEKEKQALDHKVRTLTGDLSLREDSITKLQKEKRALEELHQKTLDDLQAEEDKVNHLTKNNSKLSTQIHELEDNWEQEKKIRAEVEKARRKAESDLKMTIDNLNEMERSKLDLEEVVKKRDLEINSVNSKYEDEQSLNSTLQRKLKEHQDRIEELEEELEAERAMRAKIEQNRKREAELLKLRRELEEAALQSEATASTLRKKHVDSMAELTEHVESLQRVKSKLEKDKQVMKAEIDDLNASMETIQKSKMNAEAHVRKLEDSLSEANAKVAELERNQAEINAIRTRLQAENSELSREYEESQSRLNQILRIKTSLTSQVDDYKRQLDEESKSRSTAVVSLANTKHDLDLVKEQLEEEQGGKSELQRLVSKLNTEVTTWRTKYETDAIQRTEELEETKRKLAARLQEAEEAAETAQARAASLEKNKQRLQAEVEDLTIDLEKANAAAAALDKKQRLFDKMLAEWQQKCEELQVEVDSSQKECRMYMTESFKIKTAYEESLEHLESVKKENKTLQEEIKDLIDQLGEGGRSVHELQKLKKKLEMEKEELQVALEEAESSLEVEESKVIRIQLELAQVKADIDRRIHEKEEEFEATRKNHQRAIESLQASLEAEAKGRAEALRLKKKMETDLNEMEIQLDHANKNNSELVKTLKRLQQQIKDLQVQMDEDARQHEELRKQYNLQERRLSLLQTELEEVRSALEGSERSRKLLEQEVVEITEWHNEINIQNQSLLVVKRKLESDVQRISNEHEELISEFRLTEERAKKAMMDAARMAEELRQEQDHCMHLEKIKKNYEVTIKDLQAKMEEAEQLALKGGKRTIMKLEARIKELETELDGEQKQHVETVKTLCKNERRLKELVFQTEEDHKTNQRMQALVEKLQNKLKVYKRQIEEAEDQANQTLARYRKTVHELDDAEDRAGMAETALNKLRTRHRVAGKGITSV
Sequence of UniProt Q9BZQ8 (Q9BZQ8 whole entry, looked up): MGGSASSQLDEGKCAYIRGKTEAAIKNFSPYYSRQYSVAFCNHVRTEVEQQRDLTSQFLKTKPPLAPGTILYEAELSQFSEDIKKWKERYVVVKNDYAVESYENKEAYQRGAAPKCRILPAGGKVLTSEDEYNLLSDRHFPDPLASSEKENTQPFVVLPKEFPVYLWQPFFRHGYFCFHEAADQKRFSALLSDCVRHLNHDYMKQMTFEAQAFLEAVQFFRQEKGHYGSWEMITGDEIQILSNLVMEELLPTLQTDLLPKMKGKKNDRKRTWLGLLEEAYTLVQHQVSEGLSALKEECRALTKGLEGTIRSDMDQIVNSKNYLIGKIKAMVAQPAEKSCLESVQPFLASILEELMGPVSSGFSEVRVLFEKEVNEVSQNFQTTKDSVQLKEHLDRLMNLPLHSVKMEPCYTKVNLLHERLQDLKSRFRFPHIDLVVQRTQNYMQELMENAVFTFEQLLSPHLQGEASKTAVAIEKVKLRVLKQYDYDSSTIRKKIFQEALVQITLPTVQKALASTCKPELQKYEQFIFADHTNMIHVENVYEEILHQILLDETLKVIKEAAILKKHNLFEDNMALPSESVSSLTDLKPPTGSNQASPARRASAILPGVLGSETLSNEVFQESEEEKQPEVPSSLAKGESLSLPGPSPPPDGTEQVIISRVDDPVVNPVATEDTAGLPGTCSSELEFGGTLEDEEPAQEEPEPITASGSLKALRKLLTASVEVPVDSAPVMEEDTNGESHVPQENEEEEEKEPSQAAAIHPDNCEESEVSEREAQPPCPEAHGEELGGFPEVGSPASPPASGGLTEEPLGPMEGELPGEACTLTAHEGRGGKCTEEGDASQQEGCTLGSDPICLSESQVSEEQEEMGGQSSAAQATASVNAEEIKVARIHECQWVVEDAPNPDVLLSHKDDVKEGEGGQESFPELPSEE
Sequence of UniProt Q69YL0 (Q69YL0 whole entry, looked up): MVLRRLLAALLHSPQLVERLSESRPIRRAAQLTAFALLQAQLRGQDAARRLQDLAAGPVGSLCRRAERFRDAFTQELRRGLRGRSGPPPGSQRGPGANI
Sequence of UniProt P48645 (P48645 whole entry, looked up): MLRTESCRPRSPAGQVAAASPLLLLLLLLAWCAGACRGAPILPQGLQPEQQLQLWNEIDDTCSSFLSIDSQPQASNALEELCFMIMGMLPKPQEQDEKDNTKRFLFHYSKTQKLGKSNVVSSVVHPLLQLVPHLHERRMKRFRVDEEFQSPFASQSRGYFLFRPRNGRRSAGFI
Sequence of UniProt Q9HBL8 (Q9HBL8 whole entry, looked up): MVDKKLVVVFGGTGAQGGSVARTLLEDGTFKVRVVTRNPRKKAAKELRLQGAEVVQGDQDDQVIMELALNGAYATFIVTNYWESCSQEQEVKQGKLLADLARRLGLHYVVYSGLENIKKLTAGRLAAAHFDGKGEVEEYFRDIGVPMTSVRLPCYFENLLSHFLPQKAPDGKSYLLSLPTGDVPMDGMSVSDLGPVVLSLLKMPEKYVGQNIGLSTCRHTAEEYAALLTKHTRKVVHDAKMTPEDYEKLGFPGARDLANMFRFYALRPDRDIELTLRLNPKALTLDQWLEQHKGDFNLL
Sequence of NA, A0A494C071 (A0A494C071 whole entry, looked up): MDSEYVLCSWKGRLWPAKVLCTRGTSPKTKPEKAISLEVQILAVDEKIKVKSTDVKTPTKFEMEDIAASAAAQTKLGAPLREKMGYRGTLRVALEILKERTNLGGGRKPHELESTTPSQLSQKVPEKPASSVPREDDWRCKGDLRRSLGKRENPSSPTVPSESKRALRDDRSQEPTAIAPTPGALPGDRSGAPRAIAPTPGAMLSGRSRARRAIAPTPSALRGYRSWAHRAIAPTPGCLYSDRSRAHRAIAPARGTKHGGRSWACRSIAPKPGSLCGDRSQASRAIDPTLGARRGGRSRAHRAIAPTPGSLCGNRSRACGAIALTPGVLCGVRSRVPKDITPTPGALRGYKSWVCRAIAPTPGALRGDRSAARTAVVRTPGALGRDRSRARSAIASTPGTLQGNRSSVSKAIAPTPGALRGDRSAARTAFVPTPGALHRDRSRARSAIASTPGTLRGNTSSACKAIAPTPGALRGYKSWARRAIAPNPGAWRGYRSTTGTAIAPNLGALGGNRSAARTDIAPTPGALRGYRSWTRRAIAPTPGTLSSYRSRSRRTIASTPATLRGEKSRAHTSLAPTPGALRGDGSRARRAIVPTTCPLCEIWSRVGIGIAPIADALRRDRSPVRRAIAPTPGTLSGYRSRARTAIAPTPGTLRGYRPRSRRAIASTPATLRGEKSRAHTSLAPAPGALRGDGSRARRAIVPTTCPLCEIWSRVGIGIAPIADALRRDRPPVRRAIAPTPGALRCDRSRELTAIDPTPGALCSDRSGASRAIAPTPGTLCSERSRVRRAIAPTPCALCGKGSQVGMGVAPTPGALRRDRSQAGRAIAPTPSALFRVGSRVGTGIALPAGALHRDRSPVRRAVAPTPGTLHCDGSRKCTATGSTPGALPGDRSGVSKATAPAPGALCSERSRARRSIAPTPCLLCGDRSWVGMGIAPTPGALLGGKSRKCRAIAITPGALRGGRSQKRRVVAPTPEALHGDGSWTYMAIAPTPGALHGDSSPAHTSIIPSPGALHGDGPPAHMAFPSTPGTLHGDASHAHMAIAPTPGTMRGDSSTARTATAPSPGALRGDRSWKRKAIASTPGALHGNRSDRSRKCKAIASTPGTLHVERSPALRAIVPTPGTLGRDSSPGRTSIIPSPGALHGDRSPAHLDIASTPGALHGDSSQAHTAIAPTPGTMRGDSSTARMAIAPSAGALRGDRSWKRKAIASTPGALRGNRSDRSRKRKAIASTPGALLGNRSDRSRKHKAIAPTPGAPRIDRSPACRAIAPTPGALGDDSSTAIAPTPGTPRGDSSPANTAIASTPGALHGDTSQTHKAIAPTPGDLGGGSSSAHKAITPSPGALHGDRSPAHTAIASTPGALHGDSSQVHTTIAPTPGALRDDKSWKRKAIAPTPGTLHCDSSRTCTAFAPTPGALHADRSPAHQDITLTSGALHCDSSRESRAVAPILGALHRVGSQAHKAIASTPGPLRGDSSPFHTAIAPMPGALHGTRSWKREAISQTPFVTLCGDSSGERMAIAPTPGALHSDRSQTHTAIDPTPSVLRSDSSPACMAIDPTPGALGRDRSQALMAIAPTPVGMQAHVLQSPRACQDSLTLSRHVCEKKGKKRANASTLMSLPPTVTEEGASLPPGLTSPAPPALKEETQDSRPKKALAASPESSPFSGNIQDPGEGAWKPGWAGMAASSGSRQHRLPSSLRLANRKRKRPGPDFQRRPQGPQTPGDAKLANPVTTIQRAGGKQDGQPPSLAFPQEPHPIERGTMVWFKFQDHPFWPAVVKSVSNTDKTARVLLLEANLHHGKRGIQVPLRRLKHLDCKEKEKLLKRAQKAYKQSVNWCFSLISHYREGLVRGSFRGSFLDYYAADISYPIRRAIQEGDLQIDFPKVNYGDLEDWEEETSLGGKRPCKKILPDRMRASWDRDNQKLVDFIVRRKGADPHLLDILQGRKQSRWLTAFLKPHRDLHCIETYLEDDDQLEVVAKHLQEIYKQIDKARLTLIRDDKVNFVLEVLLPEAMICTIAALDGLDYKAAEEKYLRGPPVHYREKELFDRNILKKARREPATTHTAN
Sequence of UniProt Q6N063 (Q6N063 whole entry, looked up): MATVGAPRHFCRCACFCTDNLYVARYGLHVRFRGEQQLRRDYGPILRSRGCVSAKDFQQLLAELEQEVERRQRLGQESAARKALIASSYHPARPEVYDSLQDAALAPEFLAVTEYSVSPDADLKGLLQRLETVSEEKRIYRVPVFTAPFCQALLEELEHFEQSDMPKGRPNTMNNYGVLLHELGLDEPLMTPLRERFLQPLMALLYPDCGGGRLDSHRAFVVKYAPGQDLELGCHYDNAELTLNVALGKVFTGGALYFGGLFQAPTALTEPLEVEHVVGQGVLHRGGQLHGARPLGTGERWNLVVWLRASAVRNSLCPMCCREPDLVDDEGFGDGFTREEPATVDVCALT

Row | Target | log2 fold change [1] | log2 fold change (crizotinib) | log2 fold change [2] | log2 fold change [3] | log2 fold change (gandotinib) | log2 fold change (tozasertib) | log2 fold change (doramapimod) | log2 fold change (ispinesib) | log2 fold change (duvelisib) | log2 fold change [4]
1 | NME2P1 (UniProt O60361) | -0.093 | -0.066 | -0.114 | 0.079 | -0.346 | -0.012 | 0.27 | -0.119 |  | 
2 | MLST8 (UniProt Q9BVC4) | -0.07 | -0.12 | 0.014 | 0.089 |  | 0.006 | 0.042 |  | 0.067 | 0.079
3 | MRPS16 (UniProt Q9Y3D3) | 0.061 | 0.014 | 0.028 | 0.159 | -0.031 | 0.05 | 0.001 | -0.266 |  | 
4 | NMRAL1 (UniProt Q9HBL8) | 0.228 | 0.469 | 0.054 | 0.04 | -0.169 | -0.056 | 0.001 | -0.103 | 0.046 | -0.009
5 | MPHOSPH10 (UniProt O00566) | -0.083 | 0.026 | -0.25 | 0.353 | 0.189 | 0.016 | 0.049 | -0.023 | -0.047 | -0.046
6 | NOP53 (UniProt Q9NZM5) | -0.116 | 0.029 | -0.019 | 0.638 | 0.377 | 0.147 | 0.277 | 0.015 | -0.335 | -0.027
7 | NCOR1 (UniProt O75376) | -0.078 | 0.017 | 0.15 | -0.064 | -0.007 | 0.004 | -0.044 | 0.004 | 0.063 | -0.061
8 | NFYB (UniProt P25208) | -0.004 | 0.069 |  | -0.084 | 0.011 | 0.085 | -0.028 | 0.168 | -0.123 | -0.124
9 | NIBAN1 (UniProt Q9BZQ8) | 0.02 | -0.296 | 0.014 | 0.097 | -0.143 | -0.003 | 0.001 | -0.148 | 0.017 | 0.116
10 | NOB1 (UniProt Q9ULX3) | 0.012 | -0.142 | -0.033 | 0.15 | 0.019 | -0.067 | 0 | -0.038 | -0.046 | 0.113
11 | NCKAP1 isoform 2 (UniProt Q9Y2A7) | -0.021 | -0.071 | 0 | -0.08 | -0.093 | -0.017 | -0.027 | 0.034 | -0.006 | 0.031
12 | MPHOSPH8 isoform 2 (UniProt Q99549) | -0.068 | -0.036 | -0.05 | 0.045 |  | 0.04 | 0.059 | 0.18 | -0.006 | -0.018
13 | NCBP2AS2 (UniProt Q69YL0) | -0.092 |  |  | -0.027 | -0.064 | -0.034 |  | -0.48 (active) | 0.037 | 0.044
14 | MLH1 (UniProt P40692) |  |  | 0.042 | -0.127 | -0.068 | -0.124 |  |  | 0 | 0.094
15 | OAF (UniProt Q86UD1) | -0.112 |  |  |  |  |  |  | 0.014 |  | 
16 | MYO19 (UniProt Q96H55) |  | 0.047 | -0.215 | 0.491 | -0.081 |  | 0.066 | -0.065 | -0.07 | 0.158
17 | NMU (UniProt P48645) |  | 0.025 | -0.445 | -0.026 | -0.159 | -0.092 | -0.04 | -0.186 | -0.001 | 0.127
18 | NOLC1 isoform 3 (UniProt Q14978) |  |  |  | -0.305 |  |  |  |  |  | 
19 | NA, A0A1W2PSA9 |  |  |  | 0.041 | 0.403 | -0.062 |  | -0.059 | 0.311 | -0.371
20 | NA, A0A494C071 |  | -0.887 (active) | 0.137 | 0.043 | -0.352 | -0.152 | 0.104 |  | 0.007 | -0.102
21 | ORC5 (UniProt O43913) | 0.166 | -0.766 (active) |  | 0.008 | -0.226 | -0.007 | -0.104 | -0.152 | 0.074 | 0.135
22 | MRM2 (UniProt Q9UI43) |  |  |  | -0.042 |  | -0.119 |  |  | 0 | 0.123
23 | PAFAH2 (UniProt Q99487) | 0.005 | 0.029 |  | 0.08 |  | -0.011 | 0.053 | -0.044 | 0.215 | -0.057
24 | MYH16 (UniProt Q9H6N6) | -0.33 | -0.097 |  | -0.012 | -0.279 | -0.027 | 0.399 |  |  | 
25 | OGFOD2 (UniProt Q6N063) |  | 0.04 | 0.042 | -0.058 | 0.278 | 0.003 | 0.042 | -0.032 | 0.035 | 0.034
26 | MYSM1 (UniProt Q5VVJ2) | 0.067 | -0.091 |  |  |  |  | -0.045 | 0.128 |  | 

Row | Target | log2 fold change [1] | log2 fold change (crizotinib) | log2 fold change [2] | log2 fold change [3] | log2 fold change (gandotinib) | log2 fold change (tozasertib) | log2 fold change (doramapimod) | log2 fold change (ispinesib) | log2 fold change (duvelisib) | log2 fold change [4]
27 | MITF (UniProt O75030) | 0.026 | -0.137 |  |  | -0.13 |  | 0.006 |  |  | 
28 | NA (UniProt J3KR12) |  | 0.251 | 0.061 |  |  |  | -0.017 | 0.006 |  | 
29 | NOS1AP (UniProt O75052) |  |  | 0.101 | 0.237 |  | -0.164 |  | -0.279 |  | 
30 | MOB2 isoform 3 (UniProt Q70IA6) |  |  | -0.166 | 0.044 | -0.093 | -0.1 |  | -0.025 |  | 
31 | NKAP (UniProt Q8N5F7) |  | -0.113 | -0.118 | 0.013 | 0.041 | 0.039 | 0.042 | 0.001 | 0.016 | -0.034
32 | NAP1L1 (UniProt B7Z9C2) |  | -0.015 |  |  | 0.041 |  | 0.155 |  | 0.327 | 0.433
33 | MTHFD1, A0A384N5Y3 | 0.109 |  | 0.117 | -0.008 | -0.036 | -0.11 |  | -0.082 | 0.108 | 0.081
34 | NA, A0A2R8Y3M9 | -0.084 | 0.013 |  | -0.011 | -0.099 |  | -0.008 | -0.125 | -0.299 | -0.107
35 | OSBPL2 (UniProt Q9H1P3) |  |  |  | 0.124 |  |  |  |  |  | 
36 | NELFCD (UniProt Q8IXH7) |  | 0.349 | 0.145 | 0.006 | -0.327 |  | 0.025 |  | 0.13 | 0.249
37 | NRGN (UniProt Q92686) |  | 0.241 | 0.043 |  | 0.891 (active) |  | -0.282 | 0 |  | 
38 | NUDT1 (UniProt P36639) | 0.185 |  | 0.08 | 0.107 | -0.167 | -0.057 | -0.113 | 0.012 | 0.61 | 0.017
39 | MXRA7 isoform 3 (UniProt P84157) |  |  |  |  |  |  |  | -0.092 |  | 
40 | NA (UniProt B2RBV5) | -0.027 |  | 0.064 |  | 0 |  |  |  |  | 
41 | NA isoform 3 (UniProt Q4G0T1) | 0.023 | -0.004 |  | -0.157 |  | 0.005 | 0.077 | -0.099 | 0.042 | -0.001
42 | OVCA2 (UniProt Q8WZ82) |  | 0.064 |  |  | -0.232 |  | -0.186 | 0.026 |  | 
43 | MMADHC (UniProt Q9H3L0) |  | 0.065 |  | 0.093 | -0.087 | -0.001 | 0.099 | -0.038 | 0.007 | 0.084
44 | NUDT6 (UniProt P53370) |  | 0.069 | 0.122 | 0.6 |  | -0.036 | -0.127 | -0.097 | 0.019 | -0.094
45 | OXR1 isoform 2 (UniProt Q8N573) |  | -0.027 | 0.187 | -0.105 | -0.225 | 0.005 | 0.022 | -0.134 | 0.024 | 0.043
46 | NCOA5 (UniProt Q9HCD5) | -0.005 | -0.131 |  |  | 0.05 |  | 0.168 | 0.02 | -0.155 | 0.052
47 | MORC2 (UniProt Q9Y6X9) |  | 0.027 | 0.065 |  |  |  | -0.042 |  |  | 
48 | MT-ND2 (UniProt P03891) |  | 0.096 |  | -0.028 | -0.064 | 0.07 | -0.141 | 0.336 | 0.177 | 0.101
49 | NPC1L1 (UniProt Q9UHC9) | 0.002 | -0.07 |  | -0.044 |  | -0.059 | 0.033 |  | 0.107 | -0.159
50 | MSANTD2 (UniProt Q6P1R3) | 0.295 |  | 0.089 |  |  | 0.064 |  |  | 0.019 | 0.039
51 | MOB3B (UniProt Q86TA1) |  | -0.078 |  | 0.098 | 0.039 | -0.025 | 0 |  |  | 

— the supplement of paper PMC10849652
